High-throughput results deposited in PubChem BioAssay by National Center for Advancing Translational Sciences (NCATS).
This is a sample that favours compounds with a hit; in the whole collection about 7.3% have one here.
NPC1 promoter act = NPC1 promoter activation; hit rate 2.4% among 320,000; AID 485313; Potency, µM (titrated, usually from 9.22 µM), inactives show top-dose activation, most hits filed as activators; Huh7 NPC1 promoter luciferase reporter, 24 h; also: % of control where 0% means no effect; nearly all actives have a fitted effect of over 60% in size
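Luminescence from an NPC1 promoter-driven luciferase reporter in stably transfected Huh7 cells was measured after 24 h compound treatment at 37 °C, followed by 10 min ambient incubation with luciferase detection reagent.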
Rab9 promoter act = activates the Rab9 promoter; hit rate 2.8% among 320,000; Huh7 Rab9 promoter-luciferase reporter, luminescence, 24 h; Potency, µM (doses to about 9.22 µM), without a hit: at the highest dose activation, negative = inhibition, hits mostly activators; also: % of control where 0% means no effect; nearly all actives have a fitted effect of over 60% in size
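Luminescence from Amplite-detected luciferase (10 minutes, ambient) reports Rab9 promoter activation. Before that, stable Rab9-luciferase Huh7 cells (1500/well, reduced-serum OP-MEM I plus 10% FBS) were exposed to compound for 24 hours at 37C.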
Luc counter = Kinase-Glo luciferase inhibition (counter-screen); Q27757; Kinase-Glo luciferase, ATP luminescence, 8 min; Potency, µM (series often up to 38.3 µM), without a hit: at the top dose activity change, negative = inhibition, usual class: inhibitors; hit rate 0.28% among 200,000; AID 1379; also: % is scaled to controls: 0 for no effect and ±100 for the full control effect; nearly all actives have a fitted effect of over 60% in size
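Inhibition of Kinase-Glo luciferase light generation was assessed at 10 uM ATP in pH 7.2 imidazole buffer, with luminescence measured after eight minutes at ambient temperature.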
SMN2 splice enh = SMN2 splice variant enhancement; HEK293 SMN2-luciferase splicing reporter, luminescence, 30-36 h; Potency, µM (titrated, usually from 46.1 µM), inactives show at the top dose activity change, positive = activation, most hits filed as activators; AID 1458; hit rate 2.8% among 210,000; also: % of control where 0% means no effect; nearly all actives have a fitted effect of over 55% in size
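HEK293 cells carry an SMN2 […]–luciferase reporter in which exon 7 inclusion puts luciferase in frame. Cells were plated 10-12 h before compound addition, then incubated 30-36 h at 37C. ONE-Glo luminescence was read; sodium butyrate at 4.5 mM final served as control.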
ELG1 genotoxic = inducers of genotoxicity in HEK293T ELG1-luciferase cells; HEK293T ELG1-luciferase reporter, luminescence, 16 h; Potency, µM (titrated, usually from 46 µM), without a hit: top-dose activity change, positive = activation, most hits filed as activators; hit rate 1.3% among 330,000; also: % of control where 0% means no effect; nearly all actives have a fitted effect of over 60% in size
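Screening used a luciferase reporter fused to human ELG1 in HEK293T cells. Luminescence was read on a CCD plate imager after 16 hr exposure and 30 min ONE-Glo incubation.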
FLuc modulator = firefly luciferase modulation, counter-screen for miR-21 project; hit rate 6.9% among 360,000; AID 588342; Potency, µM (titrated, usually from 57.5 µM), for the others: at the highest dose activity change, negative = inhibition, usual class: inhibitors; purified FLuc, Km substrates, luminescence inhibition;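 also: plate controls were vehicle for no effect and reference inhibitor for full effect; nearly all actives have a fitted effect of over 55% in size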
Target sequence (P08659 whole entry, looked up): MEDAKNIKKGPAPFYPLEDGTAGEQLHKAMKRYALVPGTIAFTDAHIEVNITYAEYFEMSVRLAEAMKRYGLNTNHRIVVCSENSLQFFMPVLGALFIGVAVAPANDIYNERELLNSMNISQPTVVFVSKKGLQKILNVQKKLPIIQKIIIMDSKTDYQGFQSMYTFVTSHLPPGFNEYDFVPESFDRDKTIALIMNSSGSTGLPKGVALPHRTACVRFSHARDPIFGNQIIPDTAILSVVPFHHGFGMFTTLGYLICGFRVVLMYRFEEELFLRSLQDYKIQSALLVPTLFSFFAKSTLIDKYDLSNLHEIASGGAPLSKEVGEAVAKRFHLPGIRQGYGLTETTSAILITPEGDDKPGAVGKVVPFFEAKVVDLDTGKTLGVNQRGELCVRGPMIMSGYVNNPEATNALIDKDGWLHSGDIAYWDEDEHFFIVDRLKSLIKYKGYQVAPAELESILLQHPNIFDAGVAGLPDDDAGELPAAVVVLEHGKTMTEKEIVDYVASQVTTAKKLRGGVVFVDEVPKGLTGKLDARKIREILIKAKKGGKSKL
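Biochemical qHTS of compounds, final roughly 60 µM downward over six points, against 10 nM purified firefly luciferase using Km concentrations of substrates (10 uM D-luciferin, 10 uM ATP) in Tris acetate pH 7.5 buffer; luminescence output.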
The depositor's hits bear a star; u = inconclusive; x = no result shown; [ ] = dose if it differs, or a comment. Calls follow the shape of the dose curve; as a rule, active = well fitted curve in the direction sought with a large enough effect; inconclusive = small, poorly fitted or top-dose-only effect, or another doubt; inactive = no such curve, though single readings can be large; an effect the other way counts as inactive or inconclusive. Potency is read from the fitted curve at half-maximal effect.

SMILES	NPC1 promoter act	Rab9 promoter act	Luc counter	SMN2 splice enh	ELG1 genotoxic	FLuc modulator
COC(=O)c1cccc(Nc2ncnc3sccc23)c1	-4%	22%	4%	-41%	-6%	u
COc1cc2ccccc2cc1C(=O)Nc1ccc2oc(-c3ccc(F)cc3)nc2c1	x	x	x	1%	x	0%
Cc1cc(C)nc(NC(=O)c2cccs2)n1	-4%	-8%	x	x	5%	0%
Cc1cnc(NC(=O)c2cccs2)s1	u	1.4µM*	x	x	u	11µM*
COc1ccc2nc(NC(=O)CSc3nnc(-c4ccoc4C)n3C)sc2c1	2.8µM*	3.5µM*	-7%	u	19%	2.7µM*
Cc1cccc(C(=O)N2CCc3cc(-c4csc(NC(=O)CN5CCCC5)n4)ccc32)c1	-3%	-2%	x	x	-23%	u
CNC(=O)C1(C)C=CCN1C(=O)c1ccccc1 (centres undefined)	1%	0%	-1%	0%	1%	1%
Fc1cccc(/C=N/Nc2cc(N3CCOCC3)ncn2)c1	1.8µM*	2µM*	x	x	u	4.8µM*
C/C(=N\NC(=O)c1c(Br)cnn1C)c1ccc(NC(=O)c2ccc(F)cc2)cc1	12%	2%	-2%	u	16µM*	4%
Clc1ccc(CSc2nc3ccncc3[nH]2)cc1	0.63µM*	0.71µM*	u	11µM*	2.9µM*	4.8µM*
CCOC(=O)C(C)N1C(=O)S/C(=C/c2cc(C)n(-c3ccccn3)c2C)C1=O (centres undefined)	2.5µM*	2.2µM*	-3%	29%	u	8.5µM*
O=C(COc1ccccc1)Nc1nc2c(s1)CCCC2	u	u	x	x	u	13µM*
CCCn1c(-c2ccc[nH]c2=O)nc2ccccc21	1%	-20%	5%	x	0%	-2%
COc1ccc(/C=C/c2noc(-c3ccccc3O)n2)cc1	u	27%	u	27%	u	3.8µM*
Cc1occc1C(=O)Nc1nnc(C(F)(F)F)s1	1%	2%	-22%	-29%	-5%	-21%
COc1ccc(CCNC(=O)CCCCn2c(=O)c3ccccc3n(CC(=O)Nc3ccc(C)cc3C)c2=O)cc1OC	x	x	x	-1%	x	0%
O=C(c1cc(-c2ccccn2)nc2ccc(Br)cc12)N1CCN(S(=O)(=O)c2ccccc2)CC1	0%	0%	-2%	5%	-6%	-6%
O=C(N/N=C/c1cn(-c2ccccc2)nc1-c1ccc2c(c1)OCCO2)c1ccncc1	u	u	-1%	11µM*	u	-18%
COc1cc(NC(=O)CCn2c(-c3ccccc3)cc(C(C)=O)c2C)cc(OC)c1	x	x	x	x	x	-2%
Cc1cccc(OCC(=O)Nc2ccc3c(c2)OCCO3)c1	u	3.2µM*	1%	10%	6.5µM*	6µM*
Cc1nn(C)c2c1c(-c1ccccc1)cc(=O)n2Cc1ccc(F)cc1	x	x	x	x	x	-7%
CCOC(=O)c1sc(NC(=O)c2ccco2)nc1C	28%	u	-26%	8%	u	11µM*
S=C(c1ccc(-c2ccc(Cl)c(Cl)c2)o1)N1CCOCC1	2.2µM*	1.8µM*	1%	11µM*	6.5µM*	2.7µM*
COc1ccc(OC(=O)c2ccc3nsnc3c2)cc1	2%	-1%	-9%	1%	2%	7.6µM*
CCOc1ccccc1CNC(=O)C1CCN(c2nc3ccccc3nc2C(F)(F)F)CC1	x	x	x	x	x	-2%
SMILES	NPC1 promoter act	Rab9 promoter act	Luc counter	SMN2 splice enh	ELG1 genotoxic	FLuc modulator
O=C(NCCc1ccccc1)c1cc(-c2ccco2)on1	2.5µM*	2.8µM*	1%	10µM*	u	6µM*
CCOC(=O)c1ccc2nc(Nc3nc4ccc(F)cc4s3)sc2c1	-31%	-39%	2%	-61%	-10%	u
CCCC(=O)N1c2nc(-c3ccco3)nn2C2(CCCCC2)[C@@H]2CCCC[C@@H]21	x	x	x	x	x	-9%
O=C(Nc1cccc(NC(=O)c2ccc(-c3ccc(Br)cc3)o2)c1)c1ccco1	19%	19%	1%	17%	-7%	2.7µM*
CC(C)CCNC(=O)c1ccc(Cn2c(=O)c3cccn3c3cccnc32)cc1	x	x	x	x	x	-4%
Cc1ccsc1CN1CCc2nc(Nc3ccccc3)ncc2C1	x	x	x	x	x	12µM*
COc1ccc(CNC(=O)Nc2ccccc2)cc1	u	3.5µM*	x	x	u	19µM*
COc1cc(Nc2nc3c(S(=O)(=O)c4ccc(C)c(C)c4)nnn3c3ccsc23)cc(OC)c1	x	x	x	x	x	0%
CCOC(=O)C1=C(COC(=O)/C=C/c2ccccc2F)NC(=O)NC1C (centres undefined)	-3%	2%	x	x	10%	4%
Cc1cccc(NC(=O)c2c(NC(=O)C(F)(F)F)sc3c2CCCCC3)c1	x	x	x	-64%	x	13µM*
COCCCNC(=S)NNC(=O)c1cc(C2CC2)nc2ccccc12	-1%	-4%	x	x	2%	12µM*
Cc1ccccc1C(=O)Nc1nc2c(s1)CC(C(C)(C)C)CC2 (centres undefined)	x	x	x	x	x	6µM*
COc1ccc2nc(NC(=O)Nc3ccccc3OC)sc2c1	u	0.63µM*	x	x	u	0.95µM*
Cc1c2cnn(CC(=O)O)c(=O)c2c(C)n1Cc1ccccc1	2%	-1%	-4%	0%	6%	8%
Cc1cc(C)c(NC(=O)Cn2nc(-c3ccccc3)nc2-c2ccccc2)c(C)c1	1%	-2%	1%	8%	u	2%
COC(=O)Cc1c(C)nc2nc(NCc3ccc(Br)cc3)[nH]n2c1=O	x	x	x	5%	x	u
Cc1ccc(-c2noc(C3CCCN(C(=O)c4ccccc4Br)C3)n2)cc1 (centres undefined)	15%	1%	x	x	10%	u
O=C(N/N=C\c1ccc([N+](=O)[O-])s1)C1COc2ccccc2O1 (centres undefined)	u	1.1µM*	x	x	-14%	4%
O=C(CCCc1ccccc1)N1CCc2ccccc21	1.1µM*	0.45µM*	-1%	11µM*	2.1µM*	2.1µM*
O=C(CN1C(=O)/C(=C/c2cccc(Cl)c2)SC1=S)NC1C=CS(=O)(=O)C1 (centres undefined)	-1%	-1%	x	x	9%	2.7µM*
S=C(N/N=C/c1ccccc1Cl)Nc1ccccc1	u	u	-8%	28%	0%	19µM*
Cc1cccc(NCc2nc3ccccc3n2Cc2ccccc2)c1	12%	4%	-5%	1%	15%	24µM*
COc1ccccc1NC(=O)Nc1cccc(NC(C)=O)c1	2%	-7%	x	x	3%	u
O=C(O)CCCSc1ccccc1	x	x	-5%[7.66 µM]	-17%[9.22 µM]	x	x
O=C(COc1ccc(Cl)cc1)Nc1sc2c(c1C(=O)Nc1cccc(Cl)c1)CCCC2	x	x	x	-11%	x	u
O=C(CN1C(=O)S/C(=C\C=C\c2ccccc2)C1=O)NC1CCS(=O)(=O)C1 (centres undefined)	2.5µM*	2.8µM*	x	x	7%[9.26 µM]	5.4µM*
COc1ccc(NC(=O)NCCn2nnc3cc(S(=O)(=O)N(C)C)ccc32)cc1	x	x	x	x	x	-2%
